SENP8 block-1 = SENP8 protease inhibition; purified SENP8, Z-RLRGG-aminoluciferin cleavage, luminescence; inhibition, % at 10 µM; 330,000 compounds, 1.2% hits; in the data active = inhibition above about 50%
Target sequence (Q96LD8 whole entry, looked up): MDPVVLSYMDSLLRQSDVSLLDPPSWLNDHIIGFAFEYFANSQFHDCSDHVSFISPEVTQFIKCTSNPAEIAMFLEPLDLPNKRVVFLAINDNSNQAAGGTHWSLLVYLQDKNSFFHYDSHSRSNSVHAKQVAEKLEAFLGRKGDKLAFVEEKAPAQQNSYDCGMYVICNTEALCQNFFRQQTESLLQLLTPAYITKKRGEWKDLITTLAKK
SENP8 block-2 = SENP8 (human) protease inhibition; Q96LD8; recombinant SENP8, Nedd8 substrate fluorescence; inhibition, % at 20 µM; 360,000 compounds, 0.64% hits; AID 602440; in the data active = inhibition mostly above about 40%, no sharp cut-off; inactive = mostly below about 27%
AHR activator = activators of human aryl hydrocarbon receptor | 320,000 compounds, 2.5% hits | activation, % at 5 µM | AHR-responsive luciferase reporter cells, luminescence | P35869 | AID 2796; in the data active = activation above about 47%
SENP6 block = inhibitors of human SENP6 protease | Q9GZR1 | Recombinant SENP6 catalytic domain, aminoluciferin luminescence | inhibition, % at 10 µM | 330,000 compounds, 1.8% hits;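 active = inhibition above about 50% at the single tested dose, limit read from the data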
EBI2 block = antagonists of human EBI2 receptor. inhibition, % at 5 µM. 360,000 compounds, 0.81% hits. P32249. EBI2 beta-arrestin recruitment, luminescence, 7a,25-OHC stimulated; in the data active = inhibition above about 38%;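 also: enzyme fragment complementation signal reports receptor beta-arrestin coupling in cells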
SENP7 inh = blocks the human protease SENP7; Q9BQF6; inhibition, % at 5 µM; 330,000 compounds, 1.5% hits; recombinant SENP7, Z-RLRGG-aminoluciferin luminescence, 40 min;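 active = inhibition above about 50% at the single test dose, limit read from the data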
Target sequence (Q9BQF6 706-1050 limits assumed): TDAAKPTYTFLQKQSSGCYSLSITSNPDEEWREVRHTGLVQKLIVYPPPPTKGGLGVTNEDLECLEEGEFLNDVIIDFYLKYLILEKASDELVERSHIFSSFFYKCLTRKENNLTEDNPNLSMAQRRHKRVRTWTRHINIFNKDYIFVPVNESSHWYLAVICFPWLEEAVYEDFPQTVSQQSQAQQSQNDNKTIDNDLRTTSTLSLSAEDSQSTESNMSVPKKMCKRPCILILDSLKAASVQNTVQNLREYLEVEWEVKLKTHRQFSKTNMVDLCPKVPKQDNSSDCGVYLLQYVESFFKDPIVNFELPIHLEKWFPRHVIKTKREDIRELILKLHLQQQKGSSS
AHR act cf = confirmation of human aryl hydrocarbon receptor activators | activation, % at 9 µM | 2,300 compounds, 87% hits | human cells, AHR-responsive luciferase reporter, luminescence | shares compounds with AHR activator; in the data active = activation above about 49%;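 also: HepG2 hepatoma cells carrying a DRE-driven firefly luciferase reporter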
PXR act counter = counter-screen for AHR activators: human PXR activators; cell-based PXR reporter, luciferase luminescence; activation, % at 11.6 µM; AID 434939; 2,300 compounds, 88% hits; shares compounds with AHR activator; in the data active = activation above about 11%;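 also: human hepatoma DPX-2 cells expressing full-length human PXR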
Large screens that a line does not name were inactive (follow-up assays come after a bar, where shown). Rows were chosen to be rich in hits. Some 5% of all compounds tested hit in one or more screens of this group.

Cc1c(-c2nc3ccccc3[nH]2)cnn1C	none
CCn1c2ccccc2c2cc(NC(=O)COc3ccccc3)ccc21	AHR activator 100 | AHR act cf 89 | PXR act counter 60
CC(OC(=O)c1ccc(S(=O)(=O)NCc2ccco2)cc1)C(=O)Nc1ncc(Cl)cc1Cl (stereo unspecified)	none
O=C(O)c1cnn(-c2nc(-c3cccc(F)c3)cs2)c1C(F)(F)F	none
COc1ccc(OC)c(NC(=O)c2ccc3c(c2)OCO3)c1	AHR activator 112 | AHR act cf 102 | PXR act counter 22
Cc1nc(NC(=O)CSc2nnc(-c3ccc4c(c3)OCO4)o2)c(Cl)cc1Cl	AHR activator 127.8 | AHR act cf 105.4 | PXR act counter 87.9
O=C(COc1ccccc1)N1CCN(S(=O)(=O)c2cccc([N+](=O)[O-])c2)CC1	none
C=CCn1c(=O)c(C(=O)NC2CC2)c(O)c2cc(OC)c(OC)cc21	AHR activator 102.4 | AHR act cf inactive | PXR act counter 29.9
CCn1c2ccccc2c2cc(NC(=O)c3cccc([N+](=O)[O-])c3C)ccc21	AHR activator 112.6 | AHR act cf 87.1 | PXR act counter 54.8
CC1=NN(c2ccccc2C(=O)O)C(=O)C1N=Nc1ccccc1 (stereo unspecified)	none
Cc1nnc(C)n1/N=C/c1ccc2c(c1)OCCO2	none
CCC(=O)N1CCc2cc(S(=O)(=O)N3CCN(c4cc(C)ccc4C)CC3)ccc21	none
CC/C(=N/Nc1ccccc1C)c1cnnc(SC)n1	none
COc1ccc2ccccc2c1C1NC(=O)c2ccccc2N1 (stereo unspecified)	none (no result: SENP8 block-1, AHR activator, SENP6 block, SENP7 inh)
CCn1c2ccccc2c2cc(NC(=O)c3cccc([N+](=O)[O-])c3)ccc21	AHR activator 85.6 | AHR act cf 88.6 | PXR act counter 33.5
O=C(NCCc1ccccc1)c1ccccc1F	none
CCOC(=O)CSc1c(-c2ccc(Cl)cc2)[nH]c2ccccc12	AHR activator 93 | AHR act cf 61 | PXR act counter inactive
O=C(Cn1nnc2ccccc21)Nc1ccc(Cl)cn1	none
O=C(O)CCCc1nc2ccccc2s1	none
CC(=O)Nc1cccc(OCCCNC(=O)c2ccc(F)cc2)c1	none
COc1ccc2[nH]c3c(N4CCN(Cc5ccc6c(c5)OCO6)CC4)ncnc3c2c1	none
C=CCNC(=O)c1ccccc1NC(=O)c1cccc2ccccc12	AHR activator 94.4 | AHR act cf 89.0 | PXR act counter 83.9
CN1C(=O)CSc2ccc(NC(=O)N3CCN(c4ccccc4)CC3)cc21	none
COc1ccc(CN2CC(=O)N(c3cc(Cl)ccc3OC)C2=S)cc1OC	none
NC1=NC(=O)/C(=C/c2ccc(-c3ccc(S(N)(=O)=O)cc3)o2)S1	AHR activator 121 | AHR act cf 88 | PXR act counter 16
C/C(=N\Nc1nc2ccccc2s1)c1ccc2c(c1)OCO2	AHR activator 89.8 | AHR act cf 111.8 | PXR act counter 31.4
CN1CCN(CC(=O)Nc2c(C(=O)c3ccccc3)oc3ccccc23)CC1	AHR activator 79.4 | AHR act cf 61.5 | PXR act counter 19.5
Cc1nc(NC2=NCN(CCCN3CCOCC3)CN2)nc2c(C)cccc12	AHR activator 125.1 | AHR act cf 74.2
COc1ccccc1NC(=O)CN(Cc1ccco1)C(=O)c1ccc(Cl)nc1	AHR activator 85.2 | AHR act cf 108.8 | PXR act counter 62.3
Fc1cccc2sc(Nc3nnc(-c4ccco4)o3)nc12	AHR activator 150.8 | AHR act cf 121.0 | PXR act counter 40.5
COc1ccc(C)c2sc(NNC(=O)COc3ccccc3)nc12	AHR activator 79.5 (no result: SENP8 block-2, EBI2 block) | AHR act cf 98.6 | PXR act counter 14.6
COc1ccc2[nH]c3c(=O)n4c(nc3c2c1)SCCC4	none
COc1c(/C=N/Nc2nc(N3CCCCC3)nc(N3CCCCC3)n2)cccc1[N+](=O)[O-]	none
CCCCCOc1ccc(Cn2ccnc2)cc1[N+](=O)[O-]	AHR activator 101.1 | AHR act cf 75.2 | PXR act counter 53.1
O=C(NCc1ccccc1)Nc1cc(Cl)ccc1Cl	none
CC1(C(=O)NS(=O)(=O)c2ccc(C#N)cc2)CCN1C(=O)Cc1ccc(Cl)cc1Cl (stereo unspecified)	none (no result: SENP8 block-1, AHR activator, SENP6 block, SENP7 inh)
COc1ccc(C2=CC(=O)C[C@H](c3ccc(F)cc3)C2)cc1F	none
CCCn1c(O)c(N=NC(=O)c2ccco2)c2ccccc21	AHR activator 87 | AHR act cf 88 | PXR act counter 50
COc1ccc(NC(=O)c2ccco2)cc1NC(=O)c1ccccc1F	AHR activator 87 | AHR act cf 95 | PXR act counter 12
COc1ccc(NC(=O)N(CCO)Cc2cc3c(C)cc(C)cc3[nH]c2=O)cc1	none
CC(=O)NCCNc1nc2c(-c3ccccc3)nnn2c2ccccc12	AHR activator 88 | AHR act cf 113 | PXR act counter 19
CS(=O)(=O)c1nc(S(=O)(=O)c2ccc(Cl)cc2)c(NCc2ccccn2)s1	none
COc1ccc(NC(=O)N(C)C[C@H]2OCc3cnnn3CCCC(=O)N([C@@H](C)CO)C[C@H]2C)cc1	none (no result: SENP8 block-1, AHR activator, SENP6 block, SENP7 inh)
c1ccc(-c2nnc3sc(-c4csc5c4CCCC5)nn23)cc1	AHR activator 96.7 | AHR act cf 136.0 | PXR act counter 37.7
CCC(C)Oc1cc(-c2ccnc(Nc3cccc(Cl)c3)n2)ccn1 (stereo unspecified)	AHR activator 114 | AHR act cf 72 | PXR act counter 31
COc1ccc(Cl)cc1NC(=O)C(OC)c1ccccc1 (stereo unspecified)	AHR activator 101.2 | AHR act cf 96.6 | PXR act counter 47.3
Cc1ccc(NC(=S)Nc2cccc3ccccc23)cc1F	SENP8 block-1 89.1, AHR activator 83.9, SENP6 block 93.5 | AHR act cf 75.2 | PXR act counter 111.8
COn1c(=O)c(-c2ccc(Cl)cc2)[n+]([O-])c2ccccc21	AHR activator 72
CC(C)(C=O)C1=CC(=O)c2ccccc2C1=O	AHR activator 83.0 (no result: SENP8 block-1, SENP6 block, SENP7 inh) | AHR act cf 112.0 | PXR act counter 25.5
CN(C)S(=O)(=O)Oc1ccccc1C(=O)Nc1cccc(C(F)(F)F)c1	AHR activator 82.3 | AHR act cf 100.5 | PXR act counter 55.1
Cn1c(SCC(=O)NCC2CCCO2)nnc1-c1ccc(Cl)cc1 (stereo unspecified)	none
O=C(COc1ccc(Cl)cc1)NNC(=O)C(=O)NC1CCCCC1	none
O=C(NCc1ccncc1)Nc1cc(Cl)ccc1Cl	AHR activator 97 | AHR act cf 63 | PXR act counter 26
COc1ccc(CNC(=O)CN(C(=O)CCC(=O)Nc2nccs2)c2ccc(C)cc2)cc1	none
Fc1cccc(/C=N/Nc2ncnc3nc[nH]c23)c1	AHR activator 105.4 | AHR act cf 77.6 | PXR act counter 32.7
C=CCC[C@@H](Cc1ccc(F)cc1)C(=O)OC[C@@H](Cc1ccccc1)NC(=O)[C@H](CC=C)CC(=O)NCCO	none
COc1ccc(NC(=O)CSc2nc3sc(C)cc3c(=O)n2C)c(OC)c1	none
CCc1ccccc1NC(=O)C1=CC(c2cccs2)=NS(=O)(=O)N1C	none
